The values below come from PMC7862700, “An all-to-all approach to the identification of sequence-specific readers for epigenetic DNA modifications on cytosine”.

Common to all, as to assay: DAPPL (digital affinity profiling via proximity ligation, sequencing); 10 mM Tris-HCl pH 7.5, 50 mM NaCl, 1 mM DTT, 4% glycerol, room temperature, 30 min; GST-TFs on glutathione beads, 16-mer random dsDNA library, 0.1% formaldehyde crosslink after washing; high values mean tight binding
One experiment addresses T1, FEV (Homo sapiens, UniProt Q99581 1-238).
T1 sequence: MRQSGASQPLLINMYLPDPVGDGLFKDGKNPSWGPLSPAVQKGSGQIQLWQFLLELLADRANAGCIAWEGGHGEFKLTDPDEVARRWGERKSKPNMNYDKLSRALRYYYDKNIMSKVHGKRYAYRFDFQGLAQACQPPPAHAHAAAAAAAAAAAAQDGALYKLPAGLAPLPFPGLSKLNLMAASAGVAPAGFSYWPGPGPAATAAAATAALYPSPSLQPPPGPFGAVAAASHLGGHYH
The conditions noted are these: protein: recombinant; tags: N-terminal GST; dsDNA, one strand shown. The procedure, abridged: (§1)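 Pools of DNA-barcoded human transcription factors, expressed in yeast as GST fusions on glutathione beads and combined with a tag-only sample, were incubated with 200 nmole of a 16-mer random double-stranded DNA library. Incubation took 30 min at room temperature in Tris/NaCl/DTT/glycerol buffer and was followed by washing, 0.1% formaldehyde crosslinking, proximity ligation (BsaI/T4 ligase, 1 h, 37 °C), PCR amplification and sequencing on an Illumina NextSeq500. Binding signal is the ratio of a hexamer's read frequency for a factor to its frequency for the tag-only sample.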

The next experiment has as its target ETV5 (Homo sapiens, UniProt P41161 1-510). The conditions noted are these: protein: recombinant; tags: N-terminal GST; dsDNA, one strand shown. An outline of the steps: as §1
The target in another experiment is HSF1 (Homo sapiens, UniProt Q00613 1-529). The conditions noted are these: protein: recombinant; tags: N-terminal GST; chain copies: 3; dsDNA, one strand shown. An outline of the steps:
as §1

A further experiment deals with T2, SPIC (Homo sapiens, UniProt Q8N5J4 1-248).
T2 sequence: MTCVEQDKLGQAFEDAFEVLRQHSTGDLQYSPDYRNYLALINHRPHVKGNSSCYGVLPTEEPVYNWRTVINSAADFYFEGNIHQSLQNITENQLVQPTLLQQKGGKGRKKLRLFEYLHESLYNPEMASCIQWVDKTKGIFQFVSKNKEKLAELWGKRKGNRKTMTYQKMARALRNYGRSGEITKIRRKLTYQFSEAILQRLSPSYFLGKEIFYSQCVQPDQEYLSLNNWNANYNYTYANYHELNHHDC
The conditions noted are these: protein: recombinant; tags: N-terminal GST; dsDNA, one strand shown. An outline of the steps:
as §1

Another experiment concerns the target ELF4 (Homo sapiens, UniProt Q99607 1-663). The conditions noted are these: protein: recombinant; tags: N-terminal GST; dsDNA, one strand shown. The procedure, abridged: as §1
The target of a further experiment is T3, ELK4 (Homo sapiens, UniProt P28324-2 1-405).
T3 sequence: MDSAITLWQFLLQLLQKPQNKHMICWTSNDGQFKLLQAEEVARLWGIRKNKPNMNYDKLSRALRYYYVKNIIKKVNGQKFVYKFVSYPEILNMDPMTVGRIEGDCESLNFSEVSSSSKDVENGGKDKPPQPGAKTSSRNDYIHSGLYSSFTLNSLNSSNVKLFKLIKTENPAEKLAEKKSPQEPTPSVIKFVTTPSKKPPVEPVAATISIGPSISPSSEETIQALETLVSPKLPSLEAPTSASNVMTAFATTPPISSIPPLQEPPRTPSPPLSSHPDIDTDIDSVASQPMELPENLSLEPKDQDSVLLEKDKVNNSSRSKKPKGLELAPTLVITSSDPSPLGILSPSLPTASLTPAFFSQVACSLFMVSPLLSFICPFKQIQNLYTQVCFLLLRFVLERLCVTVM
The conditions noted are these: protein: recombinant; tags: N-terminal GST; dsDNA, one strand shown. An outline of the steps: as §1

A further experiment addresses T4, ETV2 (Homo sapiens, UniProt O00321 1-342).
T4 sequence: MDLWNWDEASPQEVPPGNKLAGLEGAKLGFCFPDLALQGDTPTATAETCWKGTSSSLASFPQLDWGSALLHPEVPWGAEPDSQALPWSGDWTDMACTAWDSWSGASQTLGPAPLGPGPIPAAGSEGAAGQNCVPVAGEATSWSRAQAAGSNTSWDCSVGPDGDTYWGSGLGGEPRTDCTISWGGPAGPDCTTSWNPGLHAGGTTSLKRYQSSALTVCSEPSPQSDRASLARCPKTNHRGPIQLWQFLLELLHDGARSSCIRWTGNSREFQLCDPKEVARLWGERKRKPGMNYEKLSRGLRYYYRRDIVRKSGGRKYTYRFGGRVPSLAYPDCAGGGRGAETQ
The conditions noted are these: protein: recombinant; tags: N-terminal GST; dsDNA, one strand shown. The procedure, abridged:
as §1

The next experiment concerns the target T5, ELF3 (Homo sapiens, UniProt P78545 1-371).
T5 sequence: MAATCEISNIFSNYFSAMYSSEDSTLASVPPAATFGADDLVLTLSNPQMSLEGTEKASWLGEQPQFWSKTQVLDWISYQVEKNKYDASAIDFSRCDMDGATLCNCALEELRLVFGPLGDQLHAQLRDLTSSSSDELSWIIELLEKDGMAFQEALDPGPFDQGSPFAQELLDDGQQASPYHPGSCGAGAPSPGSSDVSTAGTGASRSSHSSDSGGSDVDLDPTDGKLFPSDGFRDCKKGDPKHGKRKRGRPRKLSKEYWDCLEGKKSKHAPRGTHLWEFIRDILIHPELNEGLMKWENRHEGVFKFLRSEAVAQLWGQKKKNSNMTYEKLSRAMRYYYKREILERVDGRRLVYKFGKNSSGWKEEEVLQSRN
The conditions noted are these: protein: recombinant; tags: N-terminal GST; dsDNA, one strand shown. The procedure, abridged:
as §1

The next experiment has as its target CRX (Homo sapiens, UniProt O43186 1-299). The conditions noted are these: protein: recombinant; tags: N-terminal GST; dsDNA, one strand shown. The procedure, abridged:
as §1

In the next experiment the target is ETV1 (Homo sapiens, UniProt P50549 1-477). The conditions noted are these: protein: recombinant; tags: N-terminal GST; dsDNA, one strand shown. The procedure, abridged: as §1
Sequence of ETV1 (P50549 whole entry): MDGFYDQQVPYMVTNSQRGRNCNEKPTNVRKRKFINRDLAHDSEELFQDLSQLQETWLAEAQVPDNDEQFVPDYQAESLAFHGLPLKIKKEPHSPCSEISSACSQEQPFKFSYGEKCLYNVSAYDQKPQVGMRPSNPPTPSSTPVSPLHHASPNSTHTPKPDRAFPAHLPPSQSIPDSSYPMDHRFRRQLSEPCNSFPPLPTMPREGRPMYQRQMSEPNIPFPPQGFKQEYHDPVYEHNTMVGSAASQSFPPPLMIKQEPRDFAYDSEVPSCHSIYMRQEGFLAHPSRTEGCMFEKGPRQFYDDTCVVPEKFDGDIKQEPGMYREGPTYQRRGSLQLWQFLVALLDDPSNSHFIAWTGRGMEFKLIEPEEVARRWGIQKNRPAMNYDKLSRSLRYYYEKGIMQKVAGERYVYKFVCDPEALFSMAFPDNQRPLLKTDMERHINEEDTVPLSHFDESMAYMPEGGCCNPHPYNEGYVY
Another experiment has as its target T6, ERF (Homo sapiens, UniProt P50548 1-548).
T6 sequence: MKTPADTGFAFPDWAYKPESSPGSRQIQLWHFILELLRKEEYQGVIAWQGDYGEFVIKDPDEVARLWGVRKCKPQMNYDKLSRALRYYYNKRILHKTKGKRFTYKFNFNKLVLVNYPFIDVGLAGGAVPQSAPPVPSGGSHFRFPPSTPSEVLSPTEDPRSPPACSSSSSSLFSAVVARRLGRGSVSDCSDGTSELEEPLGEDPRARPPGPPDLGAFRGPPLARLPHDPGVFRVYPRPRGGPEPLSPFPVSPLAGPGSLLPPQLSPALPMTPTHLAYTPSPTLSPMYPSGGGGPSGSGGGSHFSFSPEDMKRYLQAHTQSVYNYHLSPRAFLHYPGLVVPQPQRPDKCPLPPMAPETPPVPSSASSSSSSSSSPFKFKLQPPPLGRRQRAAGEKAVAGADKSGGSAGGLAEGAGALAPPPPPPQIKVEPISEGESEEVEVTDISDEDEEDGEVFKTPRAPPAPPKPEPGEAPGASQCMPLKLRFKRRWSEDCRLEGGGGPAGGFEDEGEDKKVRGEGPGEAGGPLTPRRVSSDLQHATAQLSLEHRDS
The conditions noted are these: protein: recombinant; tags: N-terminal GST; dsDNA, one strand shown. An outline of the steps: as §1

A further experiment deals with T7, ETV3L (Homo sapiens, UniProt Q6ZN32 1-361).
T7 sequence: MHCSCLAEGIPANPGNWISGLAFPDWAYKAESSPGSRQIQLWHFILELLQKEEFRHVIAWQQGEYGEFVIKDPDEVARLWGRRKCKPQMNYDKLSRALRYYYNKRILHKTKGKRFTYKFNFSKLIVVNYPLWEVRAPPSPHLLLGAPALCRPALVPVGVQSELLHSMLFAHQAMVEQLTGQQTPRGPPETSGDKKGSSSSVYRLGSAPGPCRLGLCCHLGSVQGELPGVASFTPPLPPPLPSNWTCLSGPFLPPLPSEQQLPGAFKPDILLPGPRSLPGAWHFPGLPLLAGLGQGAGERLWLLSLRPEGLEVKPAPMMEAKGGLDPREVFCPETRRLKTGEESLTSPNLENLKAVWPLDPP
The conditions noted are these: protein: recombinant; tags: N-terminal GST; dsDNA, one strand shown. The procedure, abridged:
as §1

A further experiment concerns the target T8, ETS2 (Homo sapiens, UniProt P15036 1-469).
T8 sequence: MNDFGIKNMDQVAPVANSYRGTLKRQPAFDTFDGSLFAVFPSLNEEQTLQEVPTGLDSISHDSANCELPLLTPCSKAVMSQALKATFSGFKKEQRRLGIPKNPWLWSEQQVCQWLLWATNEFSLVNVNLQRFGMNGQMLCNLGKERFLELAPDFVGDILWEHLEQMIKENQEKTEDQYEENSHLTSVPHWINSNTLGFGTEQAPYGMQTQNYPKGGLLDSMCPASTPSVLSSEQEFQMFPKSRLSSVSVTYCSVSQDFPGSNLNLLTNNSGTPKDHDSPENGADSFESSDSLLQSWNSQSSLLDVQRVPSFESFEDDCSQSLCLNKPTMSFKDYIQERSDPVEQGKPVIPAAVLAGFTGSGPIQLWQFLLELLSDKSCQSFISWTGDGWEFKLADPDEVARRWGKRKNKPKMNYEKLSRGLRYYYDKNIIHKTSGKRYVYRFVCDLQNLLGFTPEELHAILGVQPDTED
The conditions noted are these: protein: recombinant; tags: N-terminal GST; dsDNA, one strand shown. An outline of the steps: as §1

In the next experiment the target is T9, SPDEF (Homo sapiens, UniProt O95238 1-335).
T9 sequence: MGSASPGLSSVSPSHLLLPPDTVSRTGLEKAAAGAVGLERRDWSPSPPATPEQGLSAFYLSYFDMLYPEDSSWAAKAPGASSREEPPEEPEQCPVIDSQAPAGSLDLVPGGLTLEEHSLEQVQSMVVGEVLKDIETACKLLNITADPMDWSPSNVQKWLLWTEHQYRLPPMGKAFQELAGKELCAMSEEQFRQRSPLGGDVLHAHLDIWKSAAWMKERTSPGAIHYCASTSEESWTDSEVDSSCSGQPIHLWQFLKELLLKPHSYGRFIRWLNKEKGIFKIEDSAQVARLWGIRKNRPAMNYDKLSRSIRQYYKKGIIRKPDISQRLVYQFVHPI
The conditions noted are these: protein: recombinant; tags: N-terminal GST; dsDNA, one strand shown. An outline of the steps: as §1

The next experiment concerns the target T10, ETV7 (Homo sapiens, UniProt Q9Y603 1-341).
T10 sequence: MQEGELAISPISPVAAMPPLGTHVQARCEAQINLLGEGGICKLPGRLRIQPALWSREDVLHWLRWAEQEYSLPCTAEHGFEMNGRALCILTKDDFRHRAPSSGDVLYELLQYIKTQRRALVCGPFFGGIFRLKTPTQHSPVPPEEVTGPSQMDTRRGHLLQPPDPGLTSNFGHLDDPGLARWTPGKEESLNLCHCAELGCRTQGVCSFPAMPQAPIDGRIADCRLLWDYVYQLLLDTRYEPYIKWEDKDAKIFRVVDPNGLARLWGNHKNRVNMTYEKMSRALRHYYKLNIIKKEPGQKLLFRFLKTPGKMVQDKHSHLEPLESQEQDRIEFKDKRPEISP
The conditions noted are these: protein: recombinant; tags: N-terminal GST; dsDNA, one strand shown. The procedure, abridged: as §1

A further experiment deals with T11, ELF5 (Homo sapiens, UniProt Q9UKW6-2 1-255).
T11 sequence: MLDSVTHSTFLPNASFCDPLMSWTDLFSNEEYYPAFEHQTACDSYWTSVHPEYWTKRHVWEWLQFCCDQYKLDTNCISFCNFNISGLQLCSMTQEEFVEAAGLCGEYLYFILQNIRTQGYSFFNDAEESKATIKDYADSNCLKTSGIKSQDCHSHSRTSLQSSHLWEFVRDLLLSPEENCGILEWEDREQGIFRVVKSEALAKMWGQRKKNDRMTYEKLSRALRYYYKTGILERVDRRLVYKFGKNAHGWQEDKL
The conditions noted are these: protein: recombinant; tags: N-terminal GST; dsDNA, one strand shown. The procedure, abridged:
as §1

In a further experiment the target is T12, ETV3 (Homo sapiens, UniProt P41162-2 1-143).
T12 sequence: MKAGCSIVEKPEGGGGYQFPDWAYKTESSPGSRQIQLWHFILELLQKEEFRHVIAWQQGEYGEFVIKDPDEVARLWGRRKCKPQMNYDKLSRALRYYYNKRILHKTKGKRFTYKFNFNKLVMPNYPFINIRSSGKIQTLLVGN
The conditions noted are these: protein: recombinant; tags: N-terminal GST; dsDNA, one strand shown. An outline of the steps: as §1

For a further experiment, the target named is ETV6 (Homo sapiens, UniProt P41212 1-452). The conditions noted are these: protein: recombinant; tags: N-terminal GST; dsDNA, one strand shown. The procedure, abridged:
as §1

Sequence of HSF1 (Q00613 whole entry): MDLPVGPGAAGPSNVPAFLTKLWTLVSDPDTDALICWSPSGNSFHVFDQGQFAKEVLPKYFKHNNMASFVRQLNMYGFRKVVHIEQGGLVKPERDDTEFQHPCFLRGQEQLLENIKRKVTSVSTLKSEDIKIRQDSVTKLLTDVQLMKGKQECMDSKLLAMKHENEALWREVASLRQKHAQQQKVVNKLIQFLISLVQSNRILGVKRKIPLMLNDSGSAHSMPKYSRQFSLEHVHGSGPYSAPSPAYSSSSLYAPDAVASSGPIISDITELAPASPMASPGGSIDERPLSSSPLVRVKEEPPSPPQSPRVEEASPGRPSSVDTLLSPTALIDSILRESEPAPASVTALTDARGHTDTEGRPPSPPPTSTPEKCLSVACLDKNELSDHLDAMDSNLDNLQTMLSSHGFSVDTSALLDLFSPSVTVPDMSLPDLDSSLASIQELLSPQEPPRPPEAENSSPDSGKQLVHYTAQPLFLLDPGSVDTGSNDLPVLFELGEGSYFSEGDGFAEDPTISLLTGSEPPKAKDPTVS
Sequence of ELF4 (Q99607 whole entry): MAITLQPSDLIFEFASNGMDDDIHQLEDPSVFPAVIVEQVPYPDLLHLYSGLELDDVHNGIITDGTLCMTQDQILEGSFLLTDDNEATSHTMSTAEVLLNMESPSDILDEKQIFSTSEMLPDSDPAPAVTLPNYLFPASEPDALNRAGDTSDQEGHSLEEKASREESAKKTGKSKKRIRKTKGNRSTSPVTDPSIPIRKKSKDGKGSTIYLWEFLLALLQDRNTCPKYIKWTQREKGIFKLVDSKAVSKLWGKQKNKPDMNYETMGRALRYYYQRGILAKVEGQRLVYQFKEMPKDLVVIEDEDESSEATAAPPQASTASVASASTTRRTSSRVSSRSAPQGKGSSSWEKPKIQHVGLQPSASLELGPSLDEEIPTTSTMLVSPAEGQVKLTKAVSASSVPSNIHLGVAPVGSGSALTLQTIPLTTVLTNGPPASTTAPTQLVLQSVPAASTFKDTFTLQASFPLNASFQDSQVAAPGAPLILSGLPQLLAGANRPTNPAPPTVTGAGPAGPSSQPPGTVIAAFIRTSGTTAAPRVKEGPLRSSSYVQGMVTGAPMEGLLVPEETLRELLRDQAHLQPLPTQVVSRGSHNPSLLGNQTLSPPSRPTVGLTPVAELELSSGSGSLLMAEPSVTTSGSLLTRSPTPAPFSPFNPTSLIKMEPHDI
Sequence of ETV5 (P41161 whole entry): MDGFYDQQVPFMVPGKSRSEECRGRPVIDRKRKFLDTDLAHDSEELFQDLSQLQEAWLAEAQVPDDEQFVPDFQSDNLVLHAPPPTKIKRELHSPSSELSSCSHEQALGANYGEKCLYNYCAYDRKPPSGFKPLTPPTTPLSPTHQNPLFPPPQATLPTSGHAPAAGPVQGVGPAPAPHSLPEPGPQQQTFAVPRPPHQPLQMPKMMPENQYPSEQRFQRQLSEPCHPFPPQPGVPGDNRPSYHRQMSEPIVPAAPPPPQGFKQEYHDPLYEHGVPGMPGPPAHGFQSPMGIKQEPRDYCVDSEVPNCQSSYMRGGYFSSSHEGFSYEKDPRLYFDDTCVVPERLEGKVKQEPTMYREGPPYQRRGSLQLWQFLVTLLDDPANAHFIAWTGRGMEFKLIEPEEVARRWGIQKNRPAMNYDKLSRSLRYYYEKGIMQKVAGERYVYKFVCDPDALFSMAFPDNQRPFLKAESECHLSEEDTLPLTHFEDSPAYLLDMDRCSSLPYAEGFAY
Sequence of CRX (O43186 whole entry): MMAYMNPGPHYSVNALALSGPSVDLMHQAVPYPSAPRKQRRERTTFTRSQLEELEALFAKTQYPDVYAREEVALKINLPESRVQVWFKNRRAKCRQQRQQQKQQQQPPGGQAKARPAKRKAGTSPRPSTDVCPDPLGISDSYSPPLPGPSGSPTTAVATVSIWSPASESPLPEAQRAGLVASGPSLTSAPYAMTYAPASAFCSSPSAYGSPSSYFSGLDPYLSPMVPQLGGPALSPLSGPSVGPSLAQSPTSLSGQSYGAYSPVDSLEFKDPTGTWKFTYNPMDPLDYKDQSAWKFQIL
Sequence of ETV6 (P41212 whole entry): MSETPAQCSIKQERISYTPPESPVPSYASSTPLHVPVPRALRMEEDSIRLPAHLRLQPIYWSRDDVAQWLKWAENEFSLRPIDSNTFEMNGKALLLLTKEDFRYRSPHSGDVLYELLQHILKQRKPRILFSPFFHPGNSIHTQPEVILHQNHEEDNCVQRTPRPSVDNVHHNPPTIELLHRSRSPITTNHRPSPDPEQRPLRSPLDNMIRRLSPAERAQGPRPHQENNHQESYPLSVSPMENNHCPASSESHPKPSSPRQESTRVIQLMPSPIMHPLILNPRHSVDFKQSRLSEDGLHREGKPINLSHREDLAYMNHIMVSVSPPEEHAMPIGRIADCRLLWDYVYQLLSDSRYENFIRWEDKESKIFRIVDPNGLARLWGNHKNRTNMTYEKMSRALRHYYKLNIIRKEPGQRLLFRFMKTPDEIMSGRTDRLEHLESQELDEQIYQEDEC

Consider AATAGC, for which the binding signal with FEV is 1.18 fold enrichment (6-mer frequency, TF over GST control); with ETV5, 1.19 fold enrichment (6-mer frequency, TF over GST control); with HSF1, 1.07 fold enrichment (6-mer frequency, TF over GST control); with SPIC it was 1.01 fold enrichment (6-mer frequency, TF over GST control); with ELF4 it was 1.15 fold enrichment (6-mer frequency, TF over GST control); with ELK4, 1.19 fold enrichment (6-mer frequency, TF over GST control). In addition, the binding signal in the experiment with ETV2 is 1.17 fold enrichment (6-mer frequency, TF over GST control); in the experiment with ELF3, 1.23 fold enrichment (6-mer frequency, TF over GST control); with CRX it was 1.15 fold enrichment (6-mer frequency, TF over GST control); in the experiment with ETV1, 1.13 fold enrichment (6-mer frequency, TF over GST control); in the experiment with ERF it was 1.25 fold enrichment (6-mer frequency, TF over GST control); with ETV3L, 1.03 fold enrichment (6-mer frequency, TF over GST control). Further, the binding signal in the experiment with ETS2 is 1.15 fold enrichment (6-mer frequency, TF over GST control); with SPDEF, 1.1 fold enrichment (6-mer frequency, TF over GST control); with ETV7, 1.19 fold enrichment (6-mer frequency, TF over GST control); with ELF5 it was 1.16 fold enrichment (6-mer frequency, TF over GST control); with ETV3, 1.23 fold enrichment (6-mer frequency, TF over GST control); with ETV6 it was 1.1 fold enrichment (6-mer frequency, TF over GST control).
